Compound activity as filed in PubChem.
Mtb UGM inh: blocks M. tuberculosis UGM enzyme; 320,000 compounds, 0.06% hits; purified UGM, fluorescence polarization probe displacement; P9WIQ1; AID 504406; inhibition, % at 10 µM; in the data active = inhibition above about 10%, passing the limit was not always enough
Target sequence (P9WIQ1 whole entry, looked up): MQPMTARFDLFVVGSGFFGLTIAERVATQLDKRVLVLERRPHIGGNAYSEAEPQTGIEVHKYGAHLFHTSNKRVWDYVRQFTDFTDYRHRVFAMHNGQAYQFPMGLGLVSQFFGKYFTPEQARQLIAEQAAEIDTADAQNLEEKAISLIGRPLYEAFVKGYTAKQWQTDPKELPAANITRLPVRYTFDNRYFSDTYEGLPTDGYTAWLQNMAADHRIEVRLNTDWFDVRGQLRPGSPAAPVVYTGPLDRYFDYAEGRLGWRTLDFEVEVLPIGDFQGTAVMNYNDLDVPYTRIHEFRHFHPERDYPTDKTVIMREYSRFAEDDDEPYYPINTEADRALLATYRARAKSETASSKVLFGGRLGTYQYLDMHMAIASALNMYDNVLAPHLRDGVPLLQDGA
FBA Mtb inh: inhibits M. tuberculosis FBA enzyme | P9WQA3 | purified M. tuberculosis FBA, fluorescence read-out | inhibition, % at 1 µM | 360,000 compounds, 2.3% hits;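 also: 0% = vehicle and 100% = reference inhibitor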
GDH-TPI counter-1: counter-screen for M. tuberculosis FBA inhibitors: GDH-TPI coupled enzymes; GDH-TPI coupled enzyme counterscreen, NADH absorbance; inhibition, % at 4.8 µM; 360,000 compounds, 1.2% hits; AID 588335; in the data active = inhibition above about 30%;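 also: 0% = DMSO wells and 100% = wells lacking the enzyme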
Mtb bLac sens: beta-lactam sensitization of Mtb H37Rv. M. tuberculosis H37Rv growth with meropenem, percent inhibition. AID 434955. inhibition, % at 25 µM. 330,000 compounds, 0.27% hits; call rule not given here;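 also: growth measured after seven days incubation then overnight dye step; 0% = bacteria only wells and 100% = bacteria with antibiotic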
SSB-PriA inh: K. pneumoniae PriA-SSBct interaction inhibition; 430,000 compounds, 0.6% hits; AID 1272365; AlphaScreen SSBct-PriA binding, biotinylated peptide; inhibition, % at 33 µM; in the data active = inhibition mostly above about 37%, no sharp cut-off; inactive = mostly below about 20%;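 also: plate controls were negative control peptide for no effect and reference peptide for full effect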
Rv3671c inh: inhibits the M. tuberculosis serine protease Rv3671c. P9WHR9. inhibition, % at 5.96 µM. 320,000 compounds, 0.048% hits; in the data active = inhibition above about 38%;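 also: extracellular domain of Rv3671c used as enzyme; 0% = enzyme with DMSO and 100% = no enzyme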
Mtb FBA confirm: Mtb FBA inhibition, confirmed. shares compounds with FBA Mtb inh. purified M. tuberculosis FBA, fluorescence read-out. inhibition, % at 1 µM. 5,600 compounds, 78% hits. AID 651616;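 also: 0% = vehicle wells and 100% = reference inhibitor wells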
GDH-TPI counter-2: inhibits GDH-TPI coupling enzymes, flagging Mtb FBA hits. 5,600 compounds, 81% hits. GDH-TPI coupled enzyme counterscreen, fluorescence. shares compounds with FBA Mtb inh. inhibition, % at 1 µM; in the data active = inhibition above about 10%
Active calls of the source: *; i = inactive; / = no result shown; + = active, no number. This is a sample that favours compounds with a hit; in the whole collection about 3.2% have one here. Rule as the data show it, unless noted: active = inhibition above about 27%; inactive = the rest.

SMILES	Mtb UGM inh	FBA Mtb inh	GDH-TPI counter-1	Mtb bLac sens	SSB-PriA inh	Rv3671c inh	Mtb FBA confirm	GDH-TPI counter-2
Clc1cccc(CSc2ncn(-c3ccccc3)n2)c1	-1	0	-9	-5	-57	4	/	/
N=C(N)n1c(N)nc2ccccc2c1=O	-1	59*	2	-2	-8	4	25	11*
COCCCNc1ccn2nc(-c3ccc(Cl)cc3)cc2n1	/	34*	14	/	/	/	87*	76*
COc1ccc(OC(C)C(=O)O)cc1 (stereo not given)	/	/	/	/	-21	/	/	/
CCOc1cccc2sc(-n3nc(C)cc3NC(=O)CCCS(=O)(=O)c3ccc(C)cc3)nc12	/	/	/	/	-10	/	/	/
Clc1ccc2oc(-c3ccccc3)nc2c1	1	2	5	-2	-44	1	/	/
Oc1ccc(-c2cn3ccccc3n2)cc1	-5	57*	17	-1	0	4	-6	-5
COc1ccc2c(CC(=O)N3CCN(C(=O)c4ccco4)CC3)cc(=O)oc2c1	/	/	/	/	0	/	/	/
O=C(NCC(c1cccs1)N1CCc2ccccc2C1)c1cccc(Br)c1 (stereo not given)	/	/	/	/	-5	/	/	/
Oc1cccc2c(NC(=S)Nc3ccc(SC(F)F)cc3)cccc12	2	30*	4	89	48*	1	+	+
O=C1C2N=NN(c3cccc(C(F)(F)F)c3)C2C(=O)N1c1ccc2c(c1)CCC2 (stereo not given)	/	/	/	/	-7	/	/	/
COc1ccc(-c2nc3nc(N)nn3cc2C)cc1F	0	28*	0	0	1	3	82*	70*
COc1cccc(CN2CCN(Cc3cccc(Oc4ccccc4)c3)CC2)c1OC	2	37*	6	-1	5	-2	3	-5
COC(=O)c1ccc2nc(Nc3nc4ccc(F)cc4s3)sc2c1	1	38*	8	62	-3	-38	131*	122*
CC(C)Cn1cc(C(=O)NCCCN2CCC(C)CC2)c2c3ccccc3n(C)c2c1=O	2	10	4	-3	1	2	/	/
CCS(=O)(=O)c1ccc(C(=O)Nc2nc(-c3ccccc3)c(-c3ccccc3)s2)cc1	/	/	/	/	-13	/	/	/
CCC(=O)NC(=NOCc1ccc(F)cc1)c1nonc1NC(=O)CC	/	/	/	/	-26	/	/	/
COc1ccc(OC)c(Nc2nc(CC(=O)NCc3ccccc3Cl)cs2)c1	/	/	/	/	22	/	/	/
CCN(C(=O)C1CC1)C1CCS(=O)(=O)C1 (stereo not given)	1	35*	-6	-4	-3	2	121*	106*
COc1ccccc1-c1cncc(NC(C)=O)n1	/	2	13	/	/	/	/	/
COc1ccc(-c2cc(C(=O)NCC3CCCO3)c3cc(C)ccc3n2)cc1 (stereo not given)	1	76*	12	-5	-19	2	107*	72*
Cc1ccccc1N(CC(=O)NC1CCCC1)C(=O)C1(C)CC(=O)N=C2C=CC=CN21 (stereo not given)	-2	74*	12	-8	7	-3	104*	94*
O=S(=O)(NCCCc1ccccc1)c1cccc2cnccc12	/	/	/	/	5	/	/	/
COc1ccc(-c2nc(C(=O)NCC3CCCO3)cc3c2[nH]c2ccccc23)cc1 (stereo not given)	1	30*	9	-6	-6	-59	+	+
N#Cc1nc(COc2ccccc2)oc1N1CCOCC1	-3	-4	3	-4	7	-1	/	/
SMILES	Mtb UGM inh	FBA Mtb inh	GDH-TPI counter-1	Mtb bLac sens	SSB-PriA inh	Rv3671c inh	Mtb FBA confirm	GDH-TPI counter-2
O=C(N/N=C/c1ccc([N+](=O)[O-])cc1)c1ccccc1OCc1ccccc1	2	0	11	-3	/	-1	/	/
Cc1cc(N2CCCCC2)nc2ccc(NC(=O)CCC(=O)NCCC(C)C)cc12	-1	54*	2	-8	-8	-1	-5	-4
CC(C)(C)c1ccc(/C=N/N2CCN(c3ccccn3)CC2)cc1	0	1	3	82	i	5	/	/
CSc1cccc2sc(N(Cc3cccnc3)C(=O)CCCSc3ccccc3)nc12	/	/	/	/	-33	/	/	/
O=C(CS(=O)(=O)c1ccc2c(c1)S(=O)(=O)N=CN2)N1CCN(c2ccc(F)cc2)CC1	/	/	/	/	-15	/	/	/
COC(=O)C1CCN(C(=O)Cn2ccc3ccccc32)CC1	/	/	/	/	-6	/	/	/
CCN(CC)c1ccc(C=NNC(=O)c2ccc([N+](=O)[O-])cc2)cc1	/	/	/	/	-6	/	/	/
CC1(C)CC(=O)C2=C(C1)c1c(ccc3ccccc13)NC2c1ccco1 (stereo not given)	1	87*	1	4	1	-15	104*	89*
COC(=O)Cn1nc(C)c2cnn(-c3ccccc3)c2c1=O	/	/	/	/	-4	/	/	/
CCN(CC)c1ccc2c(C)c(Cl)c(=O)oc2c1	-4	67*	5	-7	-72	8	65*	54*
OCCCCc1nccc2c1[nH]c1ccccc12	3	69*	7	5	-6	-3	+	186*
COCCCNC(=S)NCCCNc1nc2cc3c(cc2cc1C#N)OCO3	2	72*	12	2	-8	5	15	6
COc1cccc(-c2cc3nc(-c4ccccc4)cc(N4CCC5(CC4)OCCO5)n3n2)c1	-1	65*	3	10	-55	-28	1	-4
CC(=NNC(=O)CN1CCN(Cc2ccccc2Cl)CC1)c1cccs1	/	/	/	/	-17	/	/	/
CC(=O)Nc1cc2nn(-c3ccccc3)nc2cc1C	-2	90*	19	9	-11	6	200*	159*
COc1cc2cc(CN(Cc3nnnn3Cc3ccco3)C3CCCCC3)c(=O)[nH]c2cc1OC	0	40*	9	-6	-9	-1	63*	53*
CCOC(=O)c1ccc2[nH]c(C)cc(=O)c2c1	1	36*	14	4	-9	6	+	196*
Clc1ccccc1-c1nnc2sc(-c3ccc4c(c3)OCO4)nn12	0	28*	10	/	6	-9	+	+
CCC(C)(C)C(=O)Nc1ncc(S(=O)(=O)c2ccc([N+](=O)[O-])cc2)s1	3	76*	-3	89	18	2	4	-1
COC(=O)c1ccsc1NC(=O)c1ccccc1Cl	/	/	/	/	-16	/	/	/
Cc1cccc(NC(=O)CN2C(=O)N/C(=C\c3ccc(-c4cccc(C(=O)O)c4)o3)C2=O)c1	3	34*	18	2	-9	-3	189*	143*
Cc1ccccc1OCC(=O)NCC1CCN(Cc2ccncc2)CC1	/	/	/	/	-11	/	/	/
